The record followed here is ChEMBL document CHEMBL1201862, “PubChem BioAssay data set” (2004).

Measured potencies and affinities stand elsewhere.

This test can be described thus: A High Throughput Confirmatory Assay used to Identify Novel Compounds that Inhibit Mycobacterium Tuberculosis in the absence of Glycerol using Purified and Synthesized Compounds (5). The test is classed as functional.
As to `Cc1[nH]c2ccccc2c1C(=O)COC(=O)c1ccc([N+](=O)[O-])s1`, the 90% effect concentration (IC90) was > 68.8 µM (active).
The result for `CCCc1cc(C(N)=S)ccn1` reads > 100 µM (active); that for `Cc1cc(Br)ccc1NC(=O)c1cnc(N2CCN(c3ccccn3)CC2)c2ccccc12`, > 100 µM (active); that for `CNC(=O)CSc1nc2ccccc2c(=O)[nH]1`, > 100 µM (active).
